# Most compounds without a hit are left out; they make up all but 1.6% or so of the library.
# eIF4H inh – human eIF4H binding inhibitors, primary screen, translation initiation inhibitor project, biochemical, uHTS, fluorescence polarization. eIF4H fluorescence polarization binding assay. hit rate 0.94% among 290,000. Eukaryotic translation initiation factor 4H (Homo sapiens), Q15056. inhibition, % at 35 µM;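 further: calls also rest on retests at 20 µM and on dose response follow-up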
# PABP polyA inh – PABP poly(A) RNA binding inhibitors, primary screen, biochemical, fluorescence polarization, uHTS. hit rate 1% among 290,000. Polyadenylate-binding protein 1 (Homo sapiens), P11940. inhibition, % at 35 µM;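 further: calls also rest on retests at 20 µM and on dose response follow-up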
# PERK inhibitor – block of dimerizer-induced PERK translation repression, primary screen, PERK inhibitor project, CHO PERK-DD cells, SEAP luminescence, HTS. AID 1416, 2008. hit rate 0.17% among 220,000. Eukaryotic translation initiation factor 2-alpha kinase 3 (Homo sapiens), Q9NZJ5. inhibition, % at 5.6 µM. CHO PERK-DD fusion, SEAP luminescence translation reporter;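 active means inhibition above the mean inhibition of all tested compounds plus 3 SD, set separately per screening campaign, cut at about 2.9% in these data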;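 further: PERK kinase domain activated by AP20187 dimerizer at 100 nM; 0% = DMSO with dimerizer and 100% = rapamycin at 8.4 µM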
# Target sequence (Q9NZJ5 whole entry, looked up, the tested form may be a part): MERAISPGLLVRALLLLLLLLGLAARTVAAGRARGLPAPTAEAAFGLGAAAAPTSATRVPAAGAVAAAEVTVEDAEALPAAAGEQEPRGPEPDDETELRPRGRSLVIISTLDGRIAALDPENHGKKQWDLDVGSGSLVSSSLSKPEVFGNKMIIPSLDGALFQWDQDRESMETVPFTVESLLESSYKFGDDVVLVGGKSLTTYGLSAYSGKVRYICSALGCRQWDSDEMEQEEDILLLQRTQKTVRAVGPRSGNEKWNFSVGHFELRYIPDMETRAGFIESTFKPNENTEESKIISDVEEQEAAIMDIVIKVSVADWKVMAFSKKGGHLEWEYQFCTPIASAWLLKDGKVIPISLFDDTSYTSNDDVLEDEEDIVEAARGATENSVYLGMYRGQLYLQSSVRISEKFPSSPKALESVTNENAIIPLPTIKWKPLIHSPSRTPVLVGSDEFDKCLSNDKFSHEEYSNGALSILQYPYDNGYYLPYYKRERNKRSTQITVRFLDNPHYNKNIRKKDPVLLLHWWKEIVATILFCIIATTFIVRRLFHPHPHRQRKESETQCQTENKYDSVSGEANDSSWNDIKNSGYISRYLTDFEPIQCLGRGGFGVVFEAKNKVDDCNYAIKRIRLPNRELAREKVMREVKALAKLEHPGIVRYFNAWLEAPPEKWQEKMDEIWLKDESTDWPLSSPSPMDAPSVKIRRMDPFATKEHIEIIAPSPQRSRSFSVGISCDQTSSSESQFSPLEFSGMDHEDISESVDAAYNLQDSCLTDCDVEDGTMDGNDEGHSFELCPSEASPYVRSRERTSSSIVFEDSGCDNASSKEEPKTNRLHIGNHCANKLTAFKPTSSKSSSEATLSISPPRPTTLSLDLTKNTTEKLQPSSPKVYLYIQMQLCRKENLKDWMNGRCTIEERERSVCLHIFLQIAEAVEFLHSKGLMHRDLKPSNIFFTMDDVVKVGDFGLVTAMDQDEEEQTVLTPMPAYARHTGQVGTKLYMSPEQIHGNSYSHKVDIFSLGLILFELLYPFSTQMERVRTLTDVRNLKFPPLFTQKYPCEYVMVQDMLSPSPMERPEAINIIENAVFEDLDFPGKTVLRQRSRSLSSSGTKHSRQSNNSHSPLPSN
# eIF4E 4G PPI – eIF4E–eIF4G protein interaction inhibitors, primary screen, biochemical, uHTS, TR-FRET, eIF4GI fragment; TR-FRET eIF4E-eIF4GI(517-606) binding, 2 h; inhibition, % at 21.7 µM; Eukaryotic translation initiation factor 4E (Mus musculus) + Eukaryotic translation …; hit rate 0.37% among 220,000;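 active means inhibition above about 30%, limit read from the data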;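 further: 0% = full FRET control wells and 100% = background wells lacking eIF4GI fragment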
# PABP1 MLLE inh – inhibitors of PABP1 MLLE–PAM2 peptide binding, primary screen, biochemical, fluorescence polarization, FITC-PAM2, GST-MLLE; inhibition, % at 20 µM; hit rate 0.36% among 360,000; AID 588489, 2011; in the data active means inhibition above about 35%, passing the limit was not always enough;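 further: plate controls were DMSO wells with GST-MLLE for no effect and wells lacking GST-MLLE protein for full effect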
# Active calls of the source: *; i = inactive; ? = inconclusive; · = not tested or not shown; + = active, no number; [ ] = remark or other dose. Unless noted, how the calls were made is not given here.
SMILES,eIF4H inh,PABP polyA inh,PERK inhibitor,eIF4E 4G PPI,PABP1 MLLE inh
CCCCCCCCCCCCCCCC(=O)OC[C@H](COP(=O)([O-])OCC[N+](C)(C)C)OC(=O)CCCCCCCCCCCCCCC,-6.4,2.5,3.0*,1.2,·
Cc1cc2ccccn2c1C(=O)c1ccc(N/N=C/c2ccc(C(=O)O)cc2)c([N+](=O)[O-])c1,95.6,29.7,0.3,53.9*,-36.1
Nc1ccccc1N=c1ssnc1Cl,4.1,8.5,1.6,11.6,14.4
Oc1ccc(/C=N/Nc2ccc(C(F)(F)F)cn2)cc1,6.5,2.6,-0.1,-1.0,7.3
CCOC(=O)c1c(/N=C/C2=C(O)CCCC2=O)sc2c1CCCC2,7.2,16.3,2.0,-0.3,23.6
CC(C)(C)CN1CCNC(=O)C1CC(=O)NCCN1CCCc2ccccc21 (stereo not drawn),57.8*,16.5,0.4,-0.9,17.7
CCCN(CCC)C(=S)NC(=O)c1ccc(-c2ccccc2)cc1,18.1,5.5,-1.5,-0.2,38.8*
Oc1ccc2ccccc2c1N=Nc1ccccn1,1.7,2.3,-0.7,1.2,-15.8
CCOC(=O)c1ccc(/C=C2\c3ccccc3C(=O)N2c2ccccc2)cc1F,·,·,·,·,-19.5
CCOc1ccc(NS(=O)(=O)c2ccc(NC(=S)NC(C)=O)cc2)cc1,-11.6,16.5,-0.1,-4.8,22.8
O=C(O)C1Nc2c(Cl)cc(Cl)cc2C2C=CCC12 (stereo not drawn),84.3*,78.4*,·,·,-20.0
O=c1c2ccccc2nc2n1CCCCC2,5.7,-11.2,0.5,1.8,-6.2
COc1ccc(NC(=O)c2ccc(N3C(=O)C4CC=C(Cl)CC4C3=O)cc2)cc1 (stereo not drawn),38.0,10.8,·,·,-3.3
O=C(CSc1nnc2c3ccccc3c3ccccc3c2n1)Nc1ccccc1,0.3,19.9,1.2,-27.1,·
CC(C)CC(=O)NC(=S)NNC(=O)c1ccc(NC(=O)C2CCCCC2)cc1,61.1*,+,0.9,-1.2,1.4
N#Cc1ccc(Cl)cc1NC(=O)CSc1nc2nc(-c3cccs3)cc(C(F)(F)F)c2c(=O)[nH]1,16.4,0.4,0.7,30.9*,·
Cn1cccc1C1Nc2ccccc2NC2=C1C(=O)CC(C)(C)C2 (stereo not drawn),125.1,118.6*,0.7,4.2,114.7
C=CCNC(=O)COc1cc(C)ccc1C,-4.0,8.4,0.6,39.6*,3.8
O=C(CCC(=O)Nc1ccc(Br)cc1)N/N=C/c1ccc(O)cc1,2.0,2.2,·,·,-2.6
CCN(CC)S(=O)(=O)c1cccc(-c2cn3cc(C)ccc3n2)c1,56.6*,3.0,-1.6,6.0,1.0
C#CCSC1=C(C#N)C(c2cccs2)C(C(=O)OCC)=C(C)N1 (stereo not drawn),62.7*,16.0*,0.9,-7.6,8.3
O=C(COc1ccc(S(=O)(=O)N2CCOCC2)cc1Cl)N1CCCC1,-12.1,-15.1,·,·,-4.3
COc1cc(NS(=O)(=O)c2ccc(NC(=S)NC(=O)c3sc4cc(F)ccc4c3Cl)cc2)nc(OC)n1,2.5,-8.0,1.0,0.3,40.5*
Cc1nc([N+](=O)[O-])c(C(=O)OCc2ccccc2C#N)n1C,+,100.1*,-0.7,0.6,-5.8
O=c1oc2c3c4c(cc2c(C(F)(F)F)c1CCN1CCOCC1)CCCN4CCC3,?,?,-1.2,-0.5,i
COc1ccc(Nc2nc(N)nc(CSc3nccn3C)n2)cc1,89.8*,70.1,0.2,0.7,15.2
CCN1C(=O)/C(=C\c2ccc(-c3cccc(C(=O)OC)c3)o2)SC1=Nc1ccc(C(=O)O)cc1,25.7,8.6,·,·,·
Cc1cc(C)cc(OCC(=O)N/N=C/c2ccco2)c1,-7.3,-3.8,-0.4,0.8,4.2
O=C(CSc1nc(Cc2ccccc2)nc2ccccc12)Nc1ccc2c(c1)OCCO2,4.6,-1.2,-1.1,9.2,37.8*
Cn1c(-c2ccc([N+](=O)[O-])cc2)nc2ccccc21,-13.3,-5.9,1.1,5.7,3.9

# Compound activity as filed in PubChem BioAssay.
